# Screening data from PubChem.
# Pf growth 48h: Primary qHTS for delayed death inhibitors of the malarial parasite plastid, 48 hour incubation. Potency, µM (series often up to 28.7 µM), for inactives: top-dose activity change, negative = inhibition, hits mostly inhibitors. P. falciparum luciferase growth in erythrocytes, 48 h. 310,000 tested, 5.9% active; also: potency is read from the fitted curve at half-maximal effect; % is scaled to controls: 0 for no effect and ±100 for the full control effect
#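 Read-out is firefly luciferase luminescence from an integrated reporter in P. falciparum, so falling signal marks reduced parasite growth. Infected erythrocytes were at 2% hematocrit and 0.1% parasitemia (final) in Albumax-supplemented RPMI 1640.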
# HCMV antiviral: qHTS Assay for inhibitors of the human cytomegalovirus (HCMV); AID 1259415, 2018; activity change, negative = inhibition, % at 57.5 µM; 410,000 tested, 4.5% active; HFF cells, HCMV-luciferase reporter, 72 h; hits give low values; in the data active = activity change below about -60%; inconclusive = no clear call, values can overlap the other calls; inactive = above about -39%; also: % is scaled to controls: 0 for no effect and ±100 for the full control effect
#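 Cell-based, HFFs, 1000 cells/well, 16 h 37C; cpds in DMSO + HCMV-luc, MOI 1 PFU/cell; 72 h 37C; OneGlo luminescence after 5 min RT; norm. to buffer vs Salinomycin 10uM.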
# HCV inh: qHTS Assay for Inhibitors of Hepatitis C Virus (HCV). Huh7.5.1 HCVcc-Cre infection, luciferase reporter, 44 h. Potency, µM (highest dose often 41.8 µM), without a hit: at the highest dose activity change, negative = inhibition, actives largely listed as inhibitors. 340,000 tested, 3.4% active. AID 651820, 2012; also: potency is read from the fitted curve at half-maximal effect; % is scaled to controls: 0 for no effect and ±100 for the full control effect
#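 Compounds are dispensed onto cells plated 4 h earlier at 1,000 per well, with HCVcc-Cre virus (about 0.5 moi) added next. Following 44 h of culture, luminescent signal is measured for 15 sec after 15 min with substrate at room temperature.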
# Shiga inhibitor: A qHTS for Small Molecule Inhibitors of Shiga Toxin | Vero cells, Shiga toxin protein synthesis inhibition reporter | inhibition, % at 38.7 µM | 290,000 tested, 9.2% active; in the data active = inhibition mostly above about 28%, no sharp cut-off; inactive = mostly below about 43%; also: 0% is about no effect
# Pf growth 96h: Primary qHTS for delayed death inhibitors of the malarial parasite plastid, 96 hour incubation. P. falciparum luciferase reporter growth, 96 h. Potency, µM (highest dose often 28.7 µM), for the others: at the highest dose activity change, negative = inhibition, actives largely listed as inhibitors. 320,000 tested, 6.9% active. AID 504834, 2011; also: potency is read from the fitted curve at half-maximal effect; % is scaled to controls: 0 for no effect and ±100 for the full control effect
#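 Two parasite generations (96 h, 37 C, 5% CO2) of compound exposure in infected erythrocytes (0.05% parasitemia, 2% hematocrit). Luciferase-reporter P. falciparum; decreased luminescence indicates inhibited growth, aimed at apicoplast-acting delayed death.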
# Cycloheximide cs: Cycloheximide Counterscreen for Small Molecule Inhibitors of Shiga Toxin. cell reporter, cycloheximide protein synthesis inhibition counterscreen. max response, %. 300,000 tested, 12% active; in the data active = max response mostly above about 13%, no sharp cut-off; inactive = mostly below about 14%; also: read at 38.3 µM for the half of the compounds with a filed dose; 0% is about no effect
# * marks the source's active call; other numbers are inactive results; ? = inconclusive; / = no result given; ! = not active in a repeat; [ ] = another dose, or the depositor's remark. Compounds with a hit are over-represented: about 21% of the library has one in this group of screens. Unless noted, calls follow the shape of the dose curve; as a rule, active = well fitted inhibition curve with a large enough effect; inconclusive = small, poorly fitted or top-dose-only effect, or another doubt; inactive = no such curve, though single readings can be large or run the other way.
SMILES,Pf growth 48h,HCMV antiviral,HCV inh,Shiga inhibitor,Pf growth 96h,Cycloheximide cs
Cc1c2ccccc2nc2c(F)c(NCCO)c(F)c(F)c12,11.1%,64.0,?,23.7,10.0%,5.3
O=c1[nH]cnc2cc(-c3ccc(Br)cc3)sc12,134.2%,111.9,?,66.1*,239.1%,22.2
COc1ccc(C)cc1NC(=O)N1CCC(CN2CCC(C)CC2)CC1,/,-2.9,/,/,/,/
O=C1CCCc2nc(N3CCc4ccccc43)ncc21,148.4%,97.6,-27.8%,93.9*,/,37.5*
O=c1oc2ccc3ccccc3c2cc1-c1nnc(Nc2cccc(C(F)(F)F)c2)s1,/,0.4,/,/,/,/
CC(C)(C)c1ccc(C(=O)Nc2ccc(Cl)cc2C(=O)c2ccccc2)cc1,/,-30.5,/,/,/,/
Cc1ccc(S(=O)(=O)N2CCN(C(=O)c3c(C)nn(-c4ccccc4)c3Cl)CC2)cc1,?,-75.1*,?,-8.0,?,9.6
N=C1C(c2nc(-c3ccc(Br)cc3)cs2)=C(O)CN1NC(=O)c1ccc([N+](=O)[O-])cc1,7.5%,-101.8*,1.8%,-6.6,17.7%,-1.6
CCCCC(=O)N=c1sc2c(OC)ccc(OC)c2n1C,-19.8%,-38.8,-1.6%,2.3,-19.2%,-0.8
FC(F)(F)c1ccc(C2NCCc3sccc32)cc1 (stereo not drawn),1.4%,26.5,6.0%,34.3,-13.8%,45.3*
CCN(CC)C(=O)c1ccc(NC(=O)c2cccc(F)c2)cc1,/,35.8,1.5%,72.1,94.9%,35.4*
O=C(CCNS(=O)(=O)c1ccccc1)NNC(=O)COc1ccccc1F,/,-9.9,1.1%,/,/,/
COC(=O)c1ccccc1NC(=O)Cn1c(=O)nc(-c2ccccc2)c2cc(Cl)ccc21,/,-39.0,/,/,/,/
CC(=O)c1ccc(N2CCN(C(=O)c3ccccc3SCC(=O)NCc3ccco3)CC2)c(F)c1,/,5.4,12.6µM*,/,/,/
O=S1(=O)[C@H]2C[C@H](CO)O[C@@]2(CO)CN1Cc1ccc(-c2cccc(Cl)c2)cc1,/,4.7,?,/,/,/
CCOC(=O)c1cc2c(ccn2-c2ccc(F)cc2)n1CC(=O)N(CC)CC,?,-30.7,?,-3.2,21.5%,1.6
COc1cccc(NC(=O)c2cccnc2)c1,56.1%,65.2,7.4%,31.1,-2.2%,31.6*
C/C(=N/NC(=O)CNS(=O)(=O)c1ccccc1)c1ccc(Br)cc1,?,-9.5,18.0%,-4.2,13.1µM*,1.1
C/C(=N\NC(=O)c1cccnc1)c1ccccc1,47.1%,52.4,30.9%,5.1,?,13.1*
COc1cc(/C=C/C(=O)OCC(=O)NC(=O)NC(C)C)ccc1OCC#N,8.2%,-19.4,?,-5.4,-15.6%,-3.7
CSc1ncccc1-c1nc2ccccc2[nH]1,/,53.0,10.6%,50.6,35.7%,27.9*
COc1ccc(NC(=O)C2CCN(c3nc(C)nc4c3CCC4)CC2)cc1,4.1%,-70.4*,3.55µM*,-15.2,-15.7%,-3.4
O=C(Nc1ccc(Nc2ccccc2)cc1)c1cccc(F)c1,61.2%,75.2,?,117.1*,?,35.9*
O=C(CCCOc1ccccc1)N1CCN(c2ccc(F)cc2)CC1,/,31.0,-9.7%,111.6,11.7µM*,24.4*
Cc1ccc(N(C(=O)CNC(=O)c2cccs2)C(C(=O)NC2CCCC2)c2ccncc2)cc1 (stereo not drawn),-18.3%,6.8,11.6%,10.8,?,2.9
SMILES,Pf growth 48h,HCMV antiviral,HCV inh,Shiga inhibitor,Pf growth 96h,Cycloheximide cs
CC(=O)Nc1cccc(OCC(=O)Nc2ccc(F)cc2)c1,38.9%,88.4,1.7%,-32.2,28.4%,15.0*
Cc1cc(NC(=O)CSc2nc(-c3ccco3)cc(C(F)(F)F)n2)n(-c2ccccc2)n1,?,-32.1,31.6µM*,-8.7,-3.0%,-2.5
COc1cccc(Nc2ncnc3sccc23)c1,145.6%,-24.1,-22.6%,129.5*,166.4%,23.4*
CCOc1ccc(CNC(=O)CN2C(=O)CSc3ccc(S(=O)(=O)N4CCOCC4)cc32)cc1OC,13.3%,0.0,8.4%,-3.9,?,-2.8
CCCN(C(=O)c1cc2c(=O)oc3ccccc3c2s1)c1ccccc1C,/,-8.8,/,/,/,/
CCN(CC(=O)NCc1ccc(Cl)cc1)C(=O)Cc1ccc(OC)cc1,-15.9%,-16.0,?,-5.3,4.0%,-2.7
Cc1ccc(CN2C(=O)CCC2C(=O)NCCc2ccccc2)cc1 (stereo not drawn),-0.7%[0.00184 µM],17.1,6.7%,-10.4,3.4%,-1.7
C[N+]1([O-])[C@@H]2Cc3cc4c(cc3[C@@H]1Cc1cc3c(cc12)OCO3)OCO4 (stereo partly drawn),54.1%,12.3,17.5%[8.37 µM],-4.2,57.6%,-6.0
O=P(CCNCc1ccco1)(c1ccccc1)c1ccccc1,-8.1%,18.1,14.4%,-10.1,-11.8%,-2.5
Cc1cccc(C(=O)N/N=C/c2ccncc2)c1,31.5%,-12.4,5.2%,5.7,?,14.0*
CC(C)[C@H]1CN=C2N(CCNC(=O)CCC3CCCCC3)[C@H](Cc3ccc(O)cc3)CN21,9.28µM*,27.6,3.9%,10.7,?,-0.3
N#Cc1ccccc1NC(=O)CSc1nnc(-c2ccccc2)n1-c1ccccc1,?,?,1.5%,-7.2,-6.1%[5.75 µM],-2.4
CCOC(=O)C1(CCOC)CCN(C/C=C/c2ccccc2OC)CC1,/,10.4,11.2µM*,/,/,/
Cc1ccc(C)c(NC(=O)CCc2nnc3ccc(N4CCCC4)nn23)c1,0.5%,-18.7,1.2%,-4.5,?,-10.3
O=c1c2ccccc2nc2ccc(N3CCOCC3)nn12,102.4%,82.2,16.5%,51.8*,?,28.5*
COc1ccc(C2C(C(=O)Nc3cccc(C)n3)c3ccccc3C(=O)N2C)cc1 (stereo not drawn),?,34.6,-10.6%,-37.6,3.7µM*,-6.1
O=C(c1ccccc1)C1CN(Cc2ccccc2)CCC1(O)c1ccccc1 (stereo not drawn),?,-17.0,-3.9%,2.7,0.2%,-2.6
COc1ccc(CNC(=O)c2ccc(CN3C(=O)C(C)=C(c4ccc(C)cc4)S3(=O)=O)cc2)cc1,/,-10.4,/,/,/,/
CCOC(=O)N1CCC(NC(=O)c2ccc3c(c2)N(Cc2ccc(F)cc2)C(=O)c2ccccc2S3=O)CC1 (stereo not drawn),/,-20.7,/,/,/,/
COc1ccc(C2CC2C(C)=O)cc1 (stereo not drawn),-8.3%,61.2,15.9%,2.9,27.3%,20.3
COc1ccc(NC(C)=O)cc1S(=O)(=O)N1CCN(C/C=C/c2ccccc2)CC1,-13.3%,-21.0,10.5%,-3.6,4.8%,-2.7
OC(c1ccccc1)C1CN(Cc2ccccc2)CCC1(O)c1ccccc1 (stereo not drawn),0.738µM*,-1.7,8.8%,-10.8,-1.5%,-5.4
Cc1cc(F)ccc1NC(=O)CS(=O)(=O)c1cccc2nsnc12,/,-9.4,/,-5.0,/,-5.4
CC(C)(C)n1nc2c(c1NC(=O)c1ccc([N+](=O)[O-])cc1)CS(=O)(=O)C2,25.0%,-2.4,19.7%,15.0,8.28µM*,4.0
CC(C)c1ccc(NS(=O)(=O)c2ccc3[nH]cc(C(=O)NCC4CCCO4)c(=O)c3c2)cc1 (stereo not drawn),/,-4.5,/,/,/,/
COc1ccc(C(=O)Nc2ccc(OCC(F)(F)C(F)F)c(C(F)(F)F)c2)cc1OC,?,-98.8*,11.2µM*,9.2,?,-1.4
